# Assay results from PubChem BioAssay AID1259422 (The Scripps Research Institute Molecular Screening Center, 2018).
# The campaign covered roughly 640,000 compounds. About 9,300 (1.5%) were called active. This is one part of a sample in which actives are shown more often than they occur. Cut-off read from the data, not from the text of the source: active = inhibition above about 32%; inactive = the rest.
# Assay: TEAD-YAP interaction inhibition, primary screen, TEAD-YAP interaction inhibitor project, luminescence, HEK-TIYL cells (AID 1259422);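 note: 0% = median of test compound wells and 100% = reference inhibitor wells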
# Conditions: TEAD-Gal4/YAP UAS-luciferase luminescence, at 9.12 µM, stronger effect = higher value
row,Compound,inhibition
1,CCCNC(=O)Cn1c(=O)oc2cc(Cl)ccc21,1.41% (inactive)
2,CCOC(=O)CSC1=C(C#N)C(c2sccc2C)CC(=O)N1 (stereo unspecified),56.8% (active)
3,Cc1cccc(C2c3[nH]c4ccccc4c3CCN2C(=O)Cn2nc(C)nc2C)n1 (stereo unspecified),-0.52% (inactive)
4,CCOc1cc(C2Nc3ccccc3C(=O)N2c2ccc(OC)cc2)ccc1O (stereo unspecified),-26.9% (inactive)
5,CC(=O)c1cccc(NC(=O)c2ncoc2-c2ccc(Cl)cc2)c1,2.52% (inactive)
6,O=C1CCCC2=C1C(c1ccc(Cl)cc1)Nc1ccc(C(=O)c3ccccc3)cc1N2 (stereo unspecified),13.4% (inactive)
7,O=C(NCCOc1ccccc1)c1cnc(N2CCN(c3ccccn3)CC2)s1,-4.73% (inactive)
8,CCC(=O)Nc1ccccc1-c1nnn(CC(=O)Nc2ccc(CC)cc2)n1,12.7% (inactive)
9,Cc1ccc(Nc2c(Cc3ccccc3)c(C)c(C#N)c3nc4ccccc4n23)cc1,-19.3% (inactive)
10,CN(C(=O)Cn1nc2c3ccccc3nc(C3CC3)n2c1=O)C1CCCCC1,-4.4% (inactive)
11,COc1ccc(C(c2sc3ncnn3c2O)N2CC(C)OC(C)C2)cc1 (stereo unspecified),10.7% (inactive)
12,C=CCOC(=O)c1[nH]c2c(c1C)C(=O)CC(c1ccccc1)C2 (stereo unspecified),42.7% (active)
13,CC(C)(CO)Nc1ncnc(N)c1[N+](=O)[O-],50.6% (active)
14,O=C1c2ccccc2S(=O)(=O)N1c1ccc(Cl)cc1Cl,6.48% (inactive)
15,Cc1ccc(-c2nc(CSCC(=O)NC3CCN(Cc4ccccc4)CC3)c(C)o2)cc1,33.9% (active)
16,COc1ccccc1-n1nc(C(=O)N2CCN(c3ccccc3)CC2)c2ccccc2c1=O,0.45% (inactive)
17,CCOC(=O)C1=CN(Cc2ccc(F)cc2)C=C(C(=O)OCC)C1c1cccc(OCc2ccccc2)c1,10.8% (inactive)
18,O=C(Cn1c(SCC(=O)N2CCCC2)nc2ccccc21)NC1CCCC1,3.72% (inactive)
19,O=C(Nc1ccc(-c2nc3ccccc3o2)cc1)c1ccc(Oc2ccccc2)cc1,-4.71% (inactive)
20,COc1cc(C2C(C#N)=C(N)Oc3n[nH]c(-c4cc(OC)c(OC)c(OC)c4)c32)ccc1OC(=O)N1CCOCC1 (stereo unspecified),12.5% (inactive)
21,CCCc1cc(=O)[nH]c2nnc(SCC(=O)Nc3cc(OC)ccc3OC)n12,-0.38% (inactive)

row,Compound,inhibition
1,Cc1ccc(/C=C2/SC(=Nc3ccccc3Cl)NC2=O)cc1,37.2% (active)
2,CC(C)n1cnc2c(NC3CCN(Cc4ccccc4)CC3)nc(-c3ccc(N4CCOCC4)nc3)nc21,36.3% (active)
3,Cc1ccccc1-n1c(=S)sc2c(=O)n(-c3ccccc3)c(SCc3cccc([N+](=O)[O-])c3)nc21,-6.72% (inactive)
4,O=C(Nc1nc2c(s1)CN(Cc1ccccc1)CC2)c1cc(Cl)ccc1Cl,-2.92% (inactive)
5,COc1ccc(C2=NOC(C(=O)NCCc3ccccc3)C2)cc1OC (stereo unspecified),-5.18% (inactive)
6,CCC(OC(=O)C(CCSC)NC(=O)c1ccccc1)C(=O)Nc1ccc(S(N)(=O)=O)cc1 (stereo unspecified),-0.22% (inactive)
7,Cc1cc(C(=O)COC(=O)CCC(=O)c2cccs2)c(C)n1Cc1ccco1,-6.67% (inactive)
8,CCc1nc(SCC(=O)Nc2nc(C)c(C)s2)c2ccccc2n1,5.48% (inactive)
9,Cc1ccsc1C(=O)NCC1CCC2(CCN(C(=O)c3ccc(F)cc3)CC2)O1 (stereo unspecified),-0.6% (inactive)
10,CCN(CC)C(=O)C1CCCN(c2ncnc3c2cnn3-c2ccccc2)C1 (stereo unspecified),34.1% (active)
11,COc1cc(C(=O)NC(c2ccccc2Cl)c2cc([N+](=O)[O-])c3cccnc3c2O)cc(OC)c1OC (stereo unspecified),-0.41% (inactive)
12,Cc1csc(NC(=O)c2ccc(I)cc2)n1,-17.9% (inactive)
13,c1c2c(cc3sc(N4CCCCC4)nc13)OCCO2,80.9% (active)
14,O=C(NCCc1ccccc1)c1cc(Sc2ccccc2Cl)nc2ccccc12,-11.2% (inactive)
15,O=C(Nc1ccc([N+](=O)[O-])cc1Cl)c1ccccc1Br,12.3% (inactive)
16,Cc1nnc(SCc2cccc3ccccc23)[nH]c1=O,-2.21% (inactive)
17,COC(=O)c1ccc(Nc2ncnc3nc[nH]c23)cc1,12.4% (inactive)
18,CC1CCCC(NC(=O)C2N(C3CCCC(C)C3C)C(=O)C3C(C(=O)Nc4cccc(Cl)c4)C4C=CC32O4)C1C (stereo unspecified),-7.64% (inactive)
19,CCOc1cc(C2C=C(c3cccc([N+](=O)[O-])c3)Nc3ncnn32)ccc1OC(F)F (stereo unspecified),-5.43% (inactive)
20,COc1ccc(C(=O)CSc2n[nH]c(C)n2)cc1,-4.7% (inactive)
21,c1ccc(-n2cnc(-c3ccnc(Nc4ccc(N5CCOCC5)cc4)c3)n2)cc1,-7.29% (inactive)

row,Compound,inhibition
1,CCc1cc(=O)[nH]c(NC2CCN(S(=O)(=O)c3ccccc3)CC2)n1,4.67% (inactive)
2,Cn1c(=O)n(Cc2ccc(F)cc2)c(=O)c2c1nc1oc(C(C)(C)C)cn12,-6.69% (inactive)
3,CCC(CC)=NNC(=O)c1cc(C)nc2ccccc12,48.1% (active)
4,CCN(CC)c1ccc2cc(-c3nnc(Nc4ccccc4F)s3)c(=O)oc2c1,2.05% (inactive)
5,Cc1ccc(C(c2cc(Cl)c3cccnc3c2O)N2CCN(c3ccccn3)CC2)cc1 (stereo unspecified),38% (active)
6,CCOC(=O)c1c(NC(=O)CN2CCCC2)sc(C)c1-c1ccccc1,4.43% (inactive)
7,O=C(COC(=O)c1cc2ccccc2oc1=O)c1ccc(I)cc1,3.37% (inactive)
8,CCOC(=O)c1c(NC(=O)/C=C/C(=O)O)sc(C)c1C,28.1% (inactive)
9,Cc1nc(C)n(-c2ccc(Nc3cc(-n4ccnn4)ccn3)cc2)n1,1.02% (inactive)
10,Cc1c(C(=O)N2CCN(Cc3ccc4c(c3)OCO4)CC2)sc2ncn(CC(=O)Nc3cccc(C(F)(F)F)c3)c(=O)c12,-1.1% (inactive)
11,CN(C)c1ccc(/C=N/Nc2nc(-c3ccccc3)cs2)cc1,-3.84% (inactive)
12,CC(Cc1ccco1)NC(=O)Nc1ccc2c(c1)OCO2 (stereo unspecified),-9.4% (inactive)
13,Nc1c(C(=O)c2ccccc2)sc2nc3c(cc12)CCCCC3,72.9% (active)
14,Cc1cc2nnn(C[C@@H](C)NC(=O)Cc3ccccc3)c2cc1C,-20.1% (inactive)
15,COc1ccc(-c2nnc(SCC(=O)N(C)C)n2C)cc1,2.69% (inactive)
16,CC(=O)Nc1ccc(Nc2nc(N3CCN(c4ccccn4)CC3)nc3c2ncn3-c2ccsc2)cc1,19.9% (inactive)
17,CC(=O)C1=C(O)C(=O)N(c2ccc(C(=O)O)c(O)c2)C1c1ccccc1 (stereo unspecified),1.91% (inactive)
18,Cc1cc(C(=O)N(Cc2ccccn2)c2nc3ccccc3s2)on1,69.7% (active)
19,COc1cc(/C=N/NC(=O)c2cccs2)cc(OC)c1OC,-55.4% (inactive)
